Records with an inconclusive call do not appear. The source made the active and inactive calls. Calls come from the whole dose curve; as a rule, active = well fitted cell-killing curve with a large enough effect; inconclusive = small, poorly fitted or top-dose-only effect; inactive = flat fitted curve, though single readings scatter.
Assay: Compound cytotoxicity measured by an ATP content assay as a counter-screen for lead compounds in human iPSC derived neural progenitor cells (hNPCs)
Settings: human iPSC-derived NPC viability, ATP luminescence; series mostly up to 46.1 µM; activity, negative = cytotoxicity: at the top concentration
Method: National Center for Advancing Translational Sciences [NCATS] Johns Hopkins University School of Medicine Florida State University Assay Overview: Many compounds can cause cytotoxicity at high compound concentrations. […] The compound cytotoxicity may also cause side effects or toxicity in human. Thus, the compound cytotoxicity needs to be measured in each cell type and each compound incubation time - same as these in the compound screening assay. The compound cytotoxicity can be measured by cell viability assays such as the ATP content assay. We use an ATP content assay kit for cell viability measurement. It measures ATP content (level) in human iPSC derived neural progenitor cells (hNPCs) using a luminescence readout that is proportional to viable cell numbers. Decrease in the luminescence signal after the compound treatment indicates reduced cell viability and cell death caused by compound treatment.
Assay Protocol Summary: The medium for hNPCs consists of DMEM/F12, N2 supplement (ThermoFisher, Cat.# 17502048), NEAA (ThermoFisher, Cat. # 11140050), 2 ug/ml heparin, 2 uM cyclopamine, and B27 (ThermoFisher, Cat. # 17504044). The ATP content assay kit (PerkinElmer, Cat.# 6016731) was used to determine cell viability. The reagent was reconstituted and prepared as described by the manufacturer. Cells were seeded in 384- or 1536-well assay plates and cultured at 37 C with 5% CO2 for 16 to 20 hours. The typical cell seeding density in the 1536-well plate assay is 350 cells/well in 3 ul medium for hNPCs in the tissue cultured treated/PDL coated plates. Compounds were added to cells and incubated for a specific time such as 6, 24, or 72 hours before addition of the reagent mixture of the ATP content assay kit at 1:1 ratio. After incubation at room temperature for 10 minutes, the luminescence intensity in assay plates was measured using a ViewLux plate reader (PerkinElmer). […] The percentage inhibitions of the decreased cell viability by small molecules were then calculated that indicate compound cytotoxicity.

Compound | activity, negative = cytotoxicity | Potency
CC(C)N[C@@H]1CCn2c(=O)[nH]c3cccc(c32)[C@@H]1O | -2.56% (inactive) | –
O=C1CCC[C@@H]2[C@H]3CCCN4CCC[C@@H](CN12)[C@@H]34 | -6.59% (inactive) | –
CC(C)[C@H]1C(=O)N[C@H](CO)Cc2c[nH]c3cccc(c23)N1C | -7.67% (inactive) | –
CC(C)[N+](C)(CCC(C(N)=O)(c1ccccc1)c1ccccc1)C(C)C | 1.39% (inactive) | –
O=c1c2ccccc2[se]n1-c1ccccc1 | – | 12300 nM (active)
O=C1C=CC[C@@H]2[C@H]3CCCN4CCC[C@@H](CN12)[C@@H]34 | 4.73% (inactive) | –
Oc1ccc([C@H]2CNCc3c2ccc(O)c3O)cc1O | -5.13% (inactive) | –
COC1(CS(=O)c2ccccc2)CCN(CCc2c[nH]c3ccc(F)cc23)CC1 (stereo not drawn) | 0.672% (inactive) | –
S=C(SSC(=S)N1CCCCC1)N1CCCCC1 | – | 245 nM (active)
CC(O)CN1CCN(CC(=O)[O-])CCN(CC(=O)[O-])CCN(CC(=O)[O-])CC1.[Gd+3] (stereo not drawn) | 5.47% (inactive) | –
COP(=S)(OC)SCN1C(=O)c2ccccc2C1=O | -12.2% (inactive) | –
Cc1ccc([N+](=O)[O-])[c]2c1[O][Hg]2 | – | 869 nM (active)
CN1CC[C@@]2(C)c3cc(OC(=O)Nc4ccccc4)ccc3N(C)[C@@H]12 | -15.7% (inactive) | –
